Molecules are shown by their SMILES. Results filed as inconclusive are left out. Where a call stands in place of a potency, no number is given. A number with no mark means an inactive call. The source made the active and inactive calls. Calls follow the shape of the dose curve; as a rule, active = well fitted cell-killing curve with a large enough effect; inconclusive = small, poorly fitted or top-dose-only effect, or effect the other way; inactive = flat fitted curve, though single readings scatter. Where a SMILES comes first, the peptide text is derived from it. The star is where a group is joined. PhAc = O=C(Cc1ccccc1)*

The assay deals with SKOV3. Nature of the assay: Primary qHTS to identify gynecologic anti-cancer compounds using libraries of approved drugs and bioactive compounds (AID 1345084). Also: nearly all actives have a fitted effect of over 55% in size. The conditions noted are these: Gynecologic cancer cell panel viability, ATPlite luminescence, 48 h; series mostly up to 57.5 µM. The method, boiled down:
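Cytotoxicity screen measuring ATP content by luciferase luminescence. Each compound is applied at five concentrations for 48 h at 37 C with 5% CO2.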
For `COC1CC(O[C@H]2CC[C@@]3(C)C(=CC[C@]4(O)C3[C@H](O)[C@@H](O)[C@]3(C)[C@@H]([C@H](C)O)CC[C@@]34O)C2)OC(C)C1OC1CC(OC)C(OC2CC(OC)C(OC3OC(C)C(OC4OC(CO)C(O)C(O)C4O)C(OC)C3O)C(C)O2)C(C)O1` (some centres not stated), the activity change, negative = cytotoxicity is 1.02% [at 11.6 µM].

For `C=C1CCC2[C@](C)(CO)CCC[C@@]2(C)[C@@H]1CCC1=CCOC1=O` (some centres not stated), the Potency result is “inactive”.

Regarding `C=C1CCC[C@]2(C)CC[C@@](O)(C(=C)C(=O)O)C[C@@H]12`, the Potency result was “inactive”.

As for `CC1CC(=O)[C@]2(O)C(C(=O)OCCc3ccc(O)cc3)=CO[C@@H](O[C@@H]3O[C@H](CO)[C@@H](O)[C@H](O)[C@H]3O)[C@H]12` (some centres not stated), the Potency entry was “inactive”.

`COC(=O)C1=COC(O[C@@H]2O[C@H](CO)[C@@H](O)[C@H](O)[C@H]2O)[C@@H]2[C@@](C)(O)[C@@H](OC(=O)/C=C/c3ccccc3)C[C@]12O` (some centres not stated): the Potency entry is “inactive”.

Turning to `CCC[C@H](N[C@@H](C)C(=O)N1[C@H](C(=O)O)C[C@@H]2CCCC[C@@H]21)C(=O)O`, the Potency entry was “inactive”.

As to `CC1OC(OC2C(OC(=O)[C@]34CCC(C)(C)C[C@H]3C3=CCC5[C@@]6(C)CC[C@H](OC7OC(C(=O)O)C(O)C(O)C7O)C(C)(C)C6CC[C@@]5(C)[C@]3(C)CC4O)OC(CO)C2O)C(O)C(O)C1OC1OCC(O)C(O)C1O` (some centres not stated), the activity change, negative = cytotoxicity was -0.208% [at 11.6 µM].

Regarding `CCOC(=O)CNC(=O)[C@@H]1CCCN1C(=O)Cc1ccccc1` (PhAc-Pro-Gly-OEt), the Potency result was “inactive”.

For `C/C(=C\CC[C@H](CO)[C@@H]1CC[C@]2(C)C3=C(CC[C@@]12C)[C@@]1(C)CCC(=O)C(C)(C)C1CC3)C(=O)O` (some centres not stated), the Potency result is “inactive”.

`C=C1CCC2C(C)(C)CCC[C@]2(C)[C@H]1CC/C(C)=C/C(=O)O` (some centres not stated): the Potency entry was “inactive”.

For the compound `COCC1OC(OC(C)(C)C2CCC3(C)C=C(C4CCC5C4(C)CC(O)C4OC(C(C)(C)O)CCC45C)CCC3O2)C(NC(C)=O)C(O)C1O` (configuration not stated), the Potency result was “inactive”.

As to `C=C1CCC2[C@](C)(CCC[C@]2(C)C(=O)O)[C@H]1CC/C(C)=C/C(=O)OC` (some centres not stated), the Potency entry is “inactive”.

Take `COC(=O)c1c(CC=C(C)C)c(OC2OC(CO)C(O)C(O)C2O)c2ccccc2c1OC1OC(CO)C(O)C(O)C1O` (configuration not stated): the Potency result was “inactive”.

In the case of `O=C(Cc1ccccc1)OC[C@H]1O[C@H](O[C@H]2O[C@H](CO)[C@@H](O)[C@H](O)[C@H]2O)[C@H](O)[C@@H](O)[C@@H]1O`, the Potency entry was “inactive”.

With `CC1=C2C[C@H]3OC(=O)[C@H](O)[C@@]4(O)[C@@H](C)[C@@H](O)[C@H](O)C([C@@]2(C)[C@H](O)[C@@H](O)C1)[C@@]34C` (some centres not stated), the Potency result is “inactive”.

Turning to `CC1CC(=O)C2=C(O1)OC1(C)CCC3C(C)(C)C4OC4C(=O)C3(C)C1C2` (configuration not stated), the Potency result was “inactive”.

Turning to `COc1ccnc(CCc2nc3ncccc3[nH]2)c1`, the Potency result was “inactive”.

For the compound `C/C(=C/CO)CC[C@H]1[C@]2(C)C[C@H](O)CC(C)(C)[C@H]2CC[C@]1(C)O`, the Potency result was “inactive”.

`COc1c2c(c(C)c3c1C(=O)OC3)OC1(C)CC(O)C34OC(O)(CCC3(C)C1C2)OC4(C)C` (configuration not stated): the Potency entry is “inactive”.

Turning to `COC(=O)[C@]1(Cc2ccc(O)c(CC=C(C)C)c2)OC(=O)C(O)=C1c1ccc(O)cc1`, the Potency result was “inactive”.

As to `COc1cnc(-c2ccc(Cn3c(CC(C)(C)C(=O)O)c(SC(C)(C)C)c4cc(OC[C@@H]5Cc6ccccc6N5C(C)=O)ccc43)cc2)nc1`, the Potency result is “inactive”.

For `CCC(C)C(=O)O[C@H]1C[C@](C)(O)[C@]23OC(C)(C)[C@H](C[C@H](OC(=O)c4ccccc4)[C@]2(COC(C)=O)[C@H]1OC(=O)C(C)CC)[C@H]3OC(C)=O` (some centres not stated), the Potency entry was “inactive”.

On to `CC1CC2(O)OC(=O)C3=C2C(CCC3)[C@@]12C[C@@H](c1ccoc1)OC2=O` (some centres not stated), for which the Potency result was “inactive”.

As for `COc1cc(C(C)=O)ccc1O[C@@H]1O[C@H](CO)[C@@H](O)[C@H](O)[C@H]1O`, the Potency result was “inactive”.

Turning to `COC(=O)C1=COC(OC2OC(CO)C(O)C(O)C2O)C2C(C)C(OC(C)=O)C(OC(=O)c3ccccc3)C12` (configuration not stated), the Potency entry is “inactive”.

With `COc1ccnc2[nH]cc(C(=O)C(=O)N3CCN(C(=O)c4ccccc4)CC3C)c12` (configuration not stated), the Potency entry is “inactive”.

In the case of `C[C@@H]1O[C@@H](O[C@H]2[C@H](O)[C@@H](O)[C@H](OC[C@H]3O[C@@H](OC(=O)[C@]45CCC(C)(C)C[C@H]4C4=CCC6[C@@]7(C)C[C@@H](O)[C@H](O)[C@@](C)(CO)C7[C@H](O)C[C@@]6(C)[C@]4(C)CC5)[C@H](O)[C@@H](O)[C@@H]3O)O[C@@H]2CO)[C@H](O)[C@H](O)[C@H]1O` (some centres not stated), the activity change, negative = cytotoxicity is -6.07% [at 11.6 µM].

The record behind these values is PubChem BioAssay (NCATS).
